# In PubChem BioAssay:
# Activity calls are given as the source filed them.
# Legend:
# [1] = test system: Plasmodium falciparum Sir2 (PF13_0152, Sir2A); test: Plasmodium falciparum Sir2A binding compounds – biochemical, small-molecule microarray, 635 nm fluorescence, primary screen (AID 1098); details: fluorescence 635 nm, higher = more signal;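 also: score merges spot fluorescence intensity with its signal-to-noise ratio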
# [2] = probe aDKK1 binding to arrayed compounds – biochemical, biotinylated probe, 635/667 nm fluorescence, primary screen (AID 1099); details: small-molecule microarray, higher = more signal;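 also: score merges 667nm spot fluorescence with signal to noise across triplicate slides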
# [3] = probe aCHRDL2 binding to arrayed compounds – biochemical, biotinylated probe, 635/667 nm fluorescence, primary screen (AID 1100); details: small-molecule microarray, higher = more signal
# [4] = change in splice reporter luminescence, either direction, cell-based, HEK293, spliceosome inhibition project, primary screen (AID 1101); details: HEK293 splicing luciferase reporter, 24 h, higher = more signal, called active from +8 up or from −8 down;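 also: HEK293 cells carrying a splicing-competent luciferase reporter gene; test concentration not given here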
# [5] = molecular target: Fibroblast growth factor 10 (Homo sapiens) (UniProt O15520); test: compounds binding fibroblast growth factor 10 – biochemical, small-molecule microarray, 635 nm fluorescence, primary screen (AID 1102); details: FGF10 binding, fluorescence 635 nm, higher = more signal
# [6] = test system: glycogen synthase kinase-3 (GSK3A per assay name; protocol says GSK3B); test: compounds binding glycogen synthase kinase-3 – biochemical, small-molecule microarray, 635 nm fluorescence, GSK3A, primary screen (AID 1103); details: fluorescence 635 nm, higher = more signal; also: the record names both GSK3A and GSK3B
# [7] = molecular target: Epidermal growth factor receptor (Homo sapiens) (UniProt P00533); test: compounds binding epidermal growth factor receptor – biochemical, small-molecule microarray, 635 nm fluorescence, primary screen (AID 1104); details: EGFR binding, higher = more signal;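 also: score merges 667 nm emission intensity with spot signal to noise over triplicate slides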
# [8] = molecular target: Follistatin-related protein 3 (Homo sapiens) (UniProt O95633); test: compounds binding follistatin-related protein 3 – biochemical, small-molecule microarray, 635 nm fluorescence, primary screen (AID 1105); details: FSTL3 binding, higher = more signal;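 also: score merges emission near 667 nm and signal to noise per printed spot across three slides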
# [9] = molecular target: Dickkopf-related protein 1 (Homo sapiens) (UniProt O94907); test: small molecules binding DKK1 protein – biochemical, small-molecule microarray, 635 nm fluorescence scan, primary screen (AID 1106); details: higher = more signal;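 also: score merges emission near 667 nm with signal to noise over three replicate slides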
# [10] = test system: Inhibin beta A chain (activin A); test: small molecules binding activin A – biochemical, small-molecule microarray, 635 nm fluorescence scan, primary screen (AID 1107); details: INHBA, higher = more signal;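 also: mouse activin A protein probed at 4.33 µg/mL on printed slides; score merges bound-protein fluorescence near 667 nm with spot signal-to-noise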
# [11] = test system: Human papillomavirus type 1a protein E7 (residues 44-93); test: small molecules binding HPV E7 44-93 – biochemical, small-molecule microarray, residues 44-93, 635 nm fluorescence, primary screen (AID 1108); details: fluorescence 635 nm, higher = more signal;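 also: E7 fragment applied at 1 µg/mL in TBST for 1 h at 4 C; score combines spot fluorescence with its signal to noise ratio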
# [12] = hepatitis C replication reporter changes, two-sided – Huh7 cells, luciferase reporter, HCV replication inhibitor project, primary screen (AID 1109); details: Huh7 HCV replicon luciferase reporter, 48 h; higher = more signal;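 also: huh7 hepatoma cells harbouring a luciferase neomycin HCV replicon reporter; luciferase luminescence as measure of HCV replicon replication; test concentration not given here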
# [13] = molecular target: Left-right determination factor 2 (Homo sapiens) (UniProt O00292); test: small molecules binding LEFTY2 protein – biochemical, small-molecule microarray, 635 nm fluorescence scan, primary screen (AID 1110); details: higher = more signal
# [14] = molecular target: Calmodulin-1 (Homo sapiens) (UniProt P0DP23); test: small molecules binding calmodulin-1 with EGTA – biochemical, small-molecule microarray, Cy5-labelled CALM1, profiling panel (AID 1111); details: Cy5-CALM1 binding fluorescence, higher = more signal;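 also: labelled calmodulin applied in Tris saline Tween buffer holding calcium plus EGTA and DTT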
# [15] = molecular target: Calmodulin-1 (Homo sapiens) (UniProt P0DP23); test: small molecules binding Ca-loaded calmodulin-1 – biochemical, small-molecule microarray, Cy5-labelled CALM1, plus calcium, artefact control for SMM control-protein annotation, profiling panel (AID 1112); details: Cy5-CALM1 binding fluorescence, higher = more signal;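 also: score merges spot fluorescence with signal to noise from triplicate slides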
# [16] = probe aWnt5a binding to arrayed compounds – biochemical, biotinylated probe, 635/667 nm fluorescence, primary screen (AID 1113); details: small-molecule microarray, higher = more signal;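 also: score merges 667 nm fluorescence intensity with signal-to-noise per printed feature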
# [17] = probe aShh binding to arrayed compounds – biochemical, biotinylated probe, 635/667 nm fluorescence, primary screen (AID 1114); details: small-molecule microarray, higher = more signal;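 also: probe is biotin-labelled aShh protein from a stem cell growth factor screen; measures binding of labelled protein to compounds printed on the slide; score merges feature fluorescence at 667 nm with signal-to-noise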
# [18] = probe aNog binding to arrayed compounds – biochemical, biotinylated probe, 635/667 nm fluorescence, primary screen (AID 1115); details: small-molecule microarray, higher = more signal;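 also: probe is biotinylated aNog protein used at 0.15 µg/mL for 1 h at 4 C; z-score combines 667 nm fluorescence of each spot with its signal to noise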
# [19] = molecular target: Torsin-1A-interacting protein 1 (Homo sapiens) (UniProt Q5JTV8); test: compound microarray binding of lysate hLAP1 – cell lysate, small-molecule microarray, COS7 lysate, 635/667 nm fluorescence, primary screen (AID 1116); details: 635 nm fluorescence, higher = more signal
# [20] = molecular target: Alpha-bungarotoxin (Bungarus multicinctus) (UniProt P60615); test: compounds binding labelled alpha-BTX control protein – biochemical, small-molecule microarray, Alexa647 label, 635/667 nm fluorescence, artefact control for SMM control protein annotation, profiling panel (AID 1117); details: alpha-BTX-A647 binding fluorescence, higher = more signal
# Chain of Alpha-bungarotoxin (Bungarus multicinctus) (P60615 whole entry, looked up): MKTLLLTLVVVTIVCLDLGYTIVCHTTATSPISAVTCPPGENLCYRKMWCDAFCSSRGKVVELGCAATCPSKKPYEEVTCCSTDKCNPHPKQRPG
# Chain of Left-right determination factor 2 (Homo sapiens) (O00292 whole entry, looked up): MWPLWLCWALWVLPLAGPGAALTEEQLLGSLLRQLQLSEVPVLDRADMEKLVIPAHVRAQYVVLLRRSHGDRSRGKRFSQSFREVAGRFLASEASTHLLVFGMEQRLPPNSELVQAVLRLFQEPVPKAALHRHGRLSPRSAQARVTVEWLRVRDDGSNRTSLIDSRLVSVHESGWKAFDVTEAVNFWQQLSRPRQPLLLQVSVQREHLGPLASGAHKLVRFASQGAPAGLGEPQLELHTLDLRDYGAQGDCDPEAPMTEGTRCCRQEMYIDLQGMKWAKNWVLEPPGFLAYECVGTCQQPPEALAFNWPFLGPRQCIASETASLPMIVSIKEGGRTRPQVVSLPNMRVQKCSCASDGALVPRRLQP
# Chain of Epidermal growth factor receptor (Homo sapiens) (P00533 whole entry, looked up): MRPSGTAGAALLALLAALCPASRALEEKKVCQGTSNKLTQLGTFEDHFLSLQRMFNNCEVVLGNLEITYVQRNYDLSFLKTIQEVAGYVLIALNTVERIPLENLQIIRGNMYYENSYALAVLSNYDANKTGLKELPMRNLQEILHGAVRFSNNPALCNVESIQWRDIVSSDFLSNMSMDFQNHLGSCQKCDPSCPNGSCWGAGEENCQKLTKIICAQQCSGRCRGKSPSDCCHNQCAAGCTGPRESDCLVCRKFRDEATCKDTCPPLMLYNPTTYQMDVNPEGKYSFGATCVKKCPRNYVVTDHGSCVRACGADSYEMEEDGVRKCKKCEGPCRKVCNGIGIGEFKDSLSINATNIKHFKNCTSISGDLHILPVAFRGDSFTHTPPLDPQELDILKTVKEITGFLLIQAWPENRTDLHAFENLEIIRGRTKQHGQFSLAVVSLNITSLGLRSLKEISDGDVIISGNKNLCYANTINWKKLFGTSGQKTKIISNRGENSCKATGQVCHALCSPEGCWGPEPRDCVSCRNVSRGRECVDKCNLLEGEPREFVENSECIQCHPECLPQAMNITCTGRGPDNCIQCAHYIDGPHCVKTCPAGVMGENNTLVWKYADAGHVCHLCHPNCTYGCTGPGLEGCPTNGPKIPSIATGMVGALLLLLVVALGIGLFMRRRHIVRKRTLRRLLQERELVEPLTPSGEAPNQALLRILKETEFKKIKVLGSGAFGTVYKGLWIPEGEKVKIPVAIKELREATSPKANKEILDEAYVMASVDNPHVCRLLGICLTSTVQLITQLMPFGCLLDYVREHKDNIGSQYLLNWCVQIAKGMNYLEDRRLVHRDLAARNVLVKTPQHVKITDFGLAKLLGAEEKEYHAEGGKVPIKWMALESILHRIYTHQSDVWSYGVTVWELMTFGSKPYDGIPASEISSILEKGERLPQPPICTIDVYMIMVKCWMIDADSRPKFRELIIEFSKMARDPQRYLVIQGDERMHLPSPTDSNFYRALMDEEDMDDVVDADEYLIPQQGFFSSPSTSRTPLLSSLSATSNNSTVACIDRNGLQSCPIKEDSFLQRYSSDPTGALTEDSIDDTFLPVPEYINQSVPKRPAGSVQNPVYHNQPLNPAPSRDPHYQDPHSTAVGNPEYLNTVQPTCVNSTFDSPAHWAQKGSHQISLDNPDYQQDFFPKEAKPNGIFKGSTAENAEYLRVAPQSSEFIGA
# Chain of Torsin-1A-interacting protein 1 (Homo sapiens) (Q5JTV8 whole entry, looked up): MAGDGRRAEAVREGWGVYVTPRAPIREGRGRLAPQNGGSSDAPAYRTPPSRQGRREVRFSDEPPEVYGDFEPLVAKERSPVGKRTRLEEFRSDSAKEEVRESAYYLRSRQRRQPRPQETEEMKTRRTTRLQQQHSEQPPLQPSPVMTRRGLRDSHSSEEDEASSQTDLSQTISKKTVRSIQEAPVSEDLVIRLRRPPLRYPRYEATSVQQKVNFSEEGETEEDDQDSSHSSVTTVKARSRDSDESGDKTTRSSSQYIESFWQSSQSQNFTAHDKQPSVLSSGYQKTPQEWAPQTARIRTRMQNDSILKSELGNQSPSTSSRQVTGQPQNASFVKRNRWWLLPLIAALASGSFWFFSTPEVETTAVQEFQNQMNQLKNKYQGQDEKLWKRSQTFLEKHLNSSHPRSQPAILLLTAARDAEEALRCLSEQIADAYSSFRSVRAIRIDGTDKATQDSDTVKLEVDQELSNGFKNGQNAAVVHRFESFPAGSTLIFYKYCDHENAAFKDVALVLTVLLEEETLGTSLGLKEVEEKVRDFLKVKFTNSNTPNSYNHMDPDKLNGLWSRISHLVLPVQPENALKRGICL
# Chain of Follistatin-related protein 3 (Homo sapiens) (O95633 whole entry, looked up): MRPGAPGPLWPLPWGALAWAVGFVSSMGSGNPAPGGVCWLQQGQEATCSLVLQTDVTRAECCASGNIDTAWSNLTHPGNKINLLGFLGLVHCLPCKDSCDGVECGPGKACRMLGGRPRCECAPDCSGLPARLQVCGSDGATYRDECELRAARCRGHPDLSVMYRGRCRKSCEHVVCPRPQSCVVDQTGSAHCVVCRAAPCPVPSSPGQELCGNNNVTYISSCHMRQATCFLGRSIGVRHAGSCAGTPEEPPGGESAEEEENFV
# Chain of Fibroblast growth factor 10 (Homo sapiens) (O15520 whole entry, looked up): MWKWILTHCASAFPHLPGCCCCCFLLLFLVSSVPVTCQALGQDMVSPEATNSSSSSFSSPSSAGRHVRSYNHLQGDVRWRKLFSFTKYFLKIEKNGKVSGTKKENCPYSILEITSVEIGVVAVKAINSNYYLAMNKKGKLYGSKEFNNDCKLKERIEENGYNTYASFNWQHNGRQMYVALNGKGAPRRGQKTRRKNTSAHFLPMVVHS
# Chain of Dickkopf-related protein 1 (Homo sapiens) (O94907 whole entry, looked up): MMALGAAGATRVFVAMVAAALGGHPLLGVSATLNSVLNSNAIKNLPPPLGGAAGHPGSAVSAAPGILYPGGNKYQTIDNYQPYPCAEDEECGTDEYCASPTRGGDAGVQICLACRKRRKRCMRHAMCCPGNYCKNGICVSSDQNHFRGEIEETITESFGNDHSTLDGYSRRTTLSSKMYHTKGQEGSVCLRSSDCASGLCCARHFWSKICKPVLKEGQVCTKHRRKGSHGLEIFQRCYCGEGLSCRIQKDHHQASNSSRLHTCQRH
Structure (SMILES),composite z-score [1],composite z-score [2],composite z-score [3],z-score [4],composite z-score [5],composite z-score [6],composite z-score [7],composite z-score [8],composite z-score [9],composite z-score [10],composite z-score [11],z-score [12],composite z-score [13],composite z-score [14],composite z-score [15],composite z-score [16],composite z-score [17],composite z-score [18],composite z-score [19],composite z-score [20]
COc1cccc(/C=C/C=O)c1,-0.663,0.24,-0.326,0.85 (inactive),0.393,0.0414,0.417,0.237,0.339,-0.115,0.105,-0.56,0.402,0.0577,-0.363,0.185,0.218,-0.354,0.185,-0.124
CC(C)(C)OC(=O)CC[C@]1(C(=O)NCC(O)CO)N=C(c2ccc(OCCCO)cc2)O[C@H]1c1ccccc1 (stereo not given in full),0.835,1.1,0.897,-0.495 (inactive),0.57,0.206,-0.516,-0.715,-1.09,-0.0014,1.32,-1.74,-1.13,0.451,1.24,-0.0403,-0.0904,0.701,1.93,-0.383
COC(=O)[C@H](Cc1ccccc1)N1CC(/C=C/C2CC2)=C[C@H]1[C@H](O)Cc1ccccc1,0.728,-0.0559,-0.165,20.9 (active),0.697,0.368,0.237,0.702,0.734,0.597,0.484,-4.03,0.396,0.405,-0.647,-0.0944,-0.0693,0.287,0.425,1.2
O=C1C[C@@](C(=O)NCCN2CCOCC2)(c2ccc([N+](=O)[O-])cc2)[C@@H](c2ccc(CO)cc2I)N1C1CCCCC1,0.979,-0.0973,-0.0907,-0.131 (inactive),0.76,1.15,0.593,0.926,0.397,0.454,1.18,-2.66,0.369,-0.413,-0.173,-0.0445,0.0611,0.079,0.646,1.43
COCCOC(=O)N1C(=O)[C@@]2(c3cc(C#CCNC(N)=O)ccc31)[C@H](C(=O)N1CCc3cc(OC)c(OC)cc3C1)[C@H]1C(=O)O[C@H](c3ccccc3)[C@H](c3ccccc3)N1[C@@H]2c1ccccc1OCCO,1.26,0.073,0.315,0.0466 (inactive),1.41,1.14,0.873,1.14,0.246,0.586,0.843,-1.03,0.76,1.29,0.582,-0.0786,-0.305,0.39,1.03,1.85
NC(=O)N1C(=O)C2C(C1=O)C1C=C(CCCO)C2C(c2cccs2)N1Cc1cccc(OC(F)(F)F)c1 (stereo not given),1.41,-0.0349,-0.123,0.23 (inactive),0.493,0.177,0.121,0.211,-0.184,0.944,0.72,-0.933,-0.0132,0.155,0.632,-0.0721,0.723,-0.0132,1.06,0.797
